# ELG1 repair inh = qHTS screen for small molecules that inhibit ELG1-dependent DNA repair in human embryonic kidney (HEK293T) cells expressing luciferase-tagged ELG1. Potency, µM (top dose mostly 46.1 µM), without a hit: top-dose activity change, negative = inhibition, usual class: inhibitors. 330,000 compounds, 2.3% hits. HEK293T ELG1-luciferase reporter, luminescence, 16 h; DNA damage induced by 5-fluorouridine. AID 504467, 2011; further: on the % scale 0 is the no-effect control and ±100 the full control effect; nearly all actives have a fitted effect of over 55% in size
#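 Overnight (16 hr) co-exposure of 2,000 cells/well to 5-fluorouridine and compound at 37 °C preceded detection. Luciferase was quantified via ONE-Glo luminescence; loss of signal denotes inhibition.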
# VP16 counter = VP16 counterscreen qHTS for inhibitors of ROR gamma transcriptional activity | Drosophila S2 Gal4-VP16 UAS-luciferase, luminescence, 20 h | Potency, µM (titrated, usually from 53.6 µM), inactives show at the highest dose activity, negative = inhibition, hits mostly inhibitors | 310,000 compounds, 3.5% hits | AID 2546, 2010;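 further: Gal4-VP16 expression switched on by copper sulfate through the metallothionein promoter; on the % scale 0 is the no-effect control and ±100 the full control effect; nearly all actives have a fitted effect of over 50% in size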
# RORgamma inh = qHTS for inhibitors of ROR gamma transcriptional activity; Nuclear receptor ROR-gamma (Mus musculus), P51450; Drosophila S2 Gal4-RORgamma UAS-luciferase reporter, 20 h; Potency, µM (doses to about 53.6 µM), for inactives: at the top dose activity change, negative = inhibition, actives largely listed as inhibitors; 310,000 compounds, 5.4% hits; AID 2551, 2010; further: on the % scale 0 is the no-effect control and ±100 the full control effect; nearly all actives have a fitted effect of over 60% in size
# Target sequence (P51450 whole entry, looked up, the tested form may be a part): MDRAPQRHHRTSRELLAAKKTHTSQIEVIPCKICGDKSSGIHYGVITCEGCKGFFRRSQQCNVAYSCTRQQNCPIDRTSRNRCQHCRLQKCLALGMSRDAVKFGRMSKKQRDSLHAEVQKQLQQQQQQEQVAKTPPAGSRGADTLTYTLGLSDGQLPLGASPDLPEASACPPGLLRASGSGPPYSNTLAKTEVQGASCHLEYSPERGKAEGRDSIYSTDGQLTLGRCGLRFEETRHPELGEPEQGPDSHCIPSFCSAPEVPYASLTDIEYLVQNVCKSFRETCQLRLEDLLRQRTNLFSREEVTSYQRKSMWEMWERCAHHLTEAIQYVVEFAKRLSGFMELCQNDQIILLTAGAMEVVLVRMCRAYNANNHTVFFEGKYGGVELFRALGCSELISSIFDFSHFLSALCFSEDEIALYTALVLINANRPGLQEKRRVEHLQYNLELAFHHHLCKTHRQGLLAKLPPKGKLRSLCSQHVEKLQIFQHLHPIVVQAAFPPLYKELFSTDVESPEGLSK
#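 Read-out: Photinus luciferase luminescence; inhibitors lower reporter signal. Insect Schneider cells with Gal4-ROR gamma fusion under metallothionein promoter, UAS reporter; 700 uM final copper sulfate induction, 20 hr, ambient temperature.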
# SW480 rereplic = A quantitative high throughput screen for small molecules that induce DNA re-replication in SW480 colon adenocarcinoma cells | SW480 DNA re-replication, Hoechst DNA content imaging, 48 h | AID 624297, 2012 | Potency, µM (titrated, usually from 46.1 µM), without a hit: at the top dose re-replication activation, usual class: activators | 340,000 compounds, 1.8% hits; further: % of control where 0% means no effect; nearly all actives have a fitted effect of over 55% in size
#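 Quantitative HTS format with DMSO vehicle controls; 48 hr drug incubation at 37 C, then 40 min Hoechst staining and scanning imager measurement at 405 nm excitation.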
# MCF10A rerep = A quantitative high throughput screen for small molecules that induce DNA re-replication in MCF 10a normal breast cells; MCF 10A DNA re-replication, Hoechst nuclear intensity, 48 h; Potency, µM (top dose mostly 46.1 µM), for inactives: at the top dose activity, positive = re-replication, hits mostly activators; 350,000 compounds, 2.9% hits; further: % of control where 0% means no effect; nearly all actives have a fitted effect of over 50% in size
# ELG1 FLuc counter = qHTS screen for small molecules that inhibit ELG1-dependent DNA repair: Hit Confirmation in Cell-Based Luciferin Assay; shares compounds with ELG1 repair inh; cell-free firefly luciferase luminescence counter-screen, ViewLux; Potency, µM (doses to about 46.1 µM), inactives show at the highest dose activity change, negative = inhibition, actives largely listed as inhibitors; 350 compounds, 3% hits; AID 624247, 2012; further: on the % scale 0 is the no-effect control and ±100 the full control effect
# ELG1-Luc inh = HTS assay for small molecules that inhibit ELG1-dependent DNA repair in human embryonic kidney (HEK293T) cells expressing luciferase-tagged ELG1: Hit Confirmation | shares compounds with ELG1 repair inh | HEK293T ELG1-luciferase levels, luminescence; cells co-treated with 5-fluorouridine | Potency, µM (series often up to 46.1 µM), without a hit: at the top dose activity change, negative = inhibition, hits mostly inhibitors | 670 compounds, 68% hits | AID 624248, 2012; further: on the % scale 0 is the no-effect control and ±100 the full control effect; nearly all actives have a fitted effect of over 55% in size
# ELG1-Luc MMS = MMS-stimulated human ELG1 repair inhibition, confirmed; shares compounds with ELG1 repair inh; HEK293T luciferase-tagged ELG1 level, MMS stimulated; Potency, µM (highest dose often 46.1 µM), for inactives: at the top dose activity change, negative = inhibition, actives largely listed as inhibitors; 670 compounds, 53% hits; AID 624249; further: on the % scale 0 is the no-effect control and ±100 the full control effect; nearly all actives have a fitted effect of over 60% in size
# ELG1 5FU viab = qHTS screen for small molecules that inhibit ELG1-dependent DNA repair: Hit Confirmation with 5FU Viability; shares compounds with ELG1 repair inh; cell viability with 5-FU, ELG1-dependent repair; Potency, µM (highest dose often 46.1 µM), for the others: top-dose activity change, negative = viability loss, hits mostly cytotoxic; 670 tested, under 10 active;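 further: ELG1-luc HEK293T cells cotreated with 5-fluorouridine at 10 µM final; viability measured 16 h after compound addition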
# ELG1 MMS cell = qHTS screen for small molecules that inhibit ELG1-dependent DNA repair: Hit Confirmation with MMS Viability. shares compounds with ELG1 repair inh. Cell viability with MMS, ELG1-dependent DNA repair. Potency, µM (doses to about 46.1 µM), for inactives: at the top dose activity change, negative = viability loss, hits mostly cytotoxic. 670 compounds, 33% hits. AID 624251, 2012;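 further: ELG1-luc HEK293T cells co-treated with 10 µM MMS; viability read 16 h after compound addition; on the % scale 0 is the no-effect control and ±100 the full control effect; nearly all actives have a fitted effect of over 60% in size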
# Cell viab unstim = qHTS screen for small molecules that inhibit ELG1-dependent DNA repair: Hit Confirmation with Unstimulated Viability Assay | shares compounds with ELG1 repair inh | cell viability counter-screen, unstimulated, luminescence | Potency, µM (series often up to 45.9 µM), inactives show at the top dose activity change, negative = loss of viability, usual class: cytotoxic | 900 compounds, 8% hits | AID 624252, 2012;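 further: compound exposure lasted 16 hours before reading; on the % scale 0 is the no-effect control and ±100 the full control effect; nearly all actives have a fitted effect of over 55% in size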
# FLuc enzyme = qHTS screen for small molecules that inhibit ELG1-dependent DNA repair: Hit Confirmation in Biochemical Luciferin Assay; purified firefly luciferase, luminescence counter-screen; Potency, µM (top dose mostly 57.5 µM), for the others: top-dose activity, negative = inhibition, most hits filed as inhibitors; 350 compounds, 10% hits; AID 624253, 2012; shares compounds with ELG1 repair inh; further: on the % scale 0 is the no-effect control and ±100 the full control effect
# * hit, by the source's call; ? = inconclusive; · = not tested or not shown; [ ] = dose if it differs, or a comment. An excerpt weighted towards active compounds, which were near 10% of everything screened. The call rests on the fitted dose curve; in most records, active means well fitted curve in the direction sought with a large enough effect; inconclusive means small, poorly fitted or top-dose-only effect, or another doubt; inactive means no such curve, though single readings can be large; an effect the other way counts as inactive or inconclusive. Potency means the concentration at half of the fitted maximal effect.
SMILES,ELG1 repair inh,VP16 counter,RORgamma inh,SW480 rereplic,MCF10A rerep,ELG1-Luc inh,ELG1-Luc MMS,ELG1 5FU viab,ELG1 MMS cell,Cell viab unstim,others
COCC(C)n1c(C)cc(C(=O)COC(=O)c2cc(=O)[nH]c3ccccc23)c1C (configuration not stated),?,·,·,-3%,7%,·,·,·,·,6%,
C=C1C(c2ccc(C)cc2)=CCc2cc(C)cc(C)c21,·,6%,-24%,·,·,·,·,·,·,?,ELG1 FLuc counter=181%;FLuc enzyme=5.2µM*
COc1nc(N(C)C)nc(N(C#N)S(=O)(=O)c2ccc(C)cc2)n1,10%,3%,-11%,-49%[1.84 µM],3%,·,·,·,·,·,
Cc1cccc(C)c1NC(=O)CN1C(=O)NC(C)(C2CC2)C1=O (configuration not stated),2%,·,·,-7%,-3%,·,·,·,·,·,
COc1ccc(-n2nc(C(=O)NCC(=O)Nc3cc(OC)c(OC)c(OC)c3)c3ccccc3c2=O)cc1,3.3µM*,-24%,10%,-1%,9%,3.2µM*,13µM*,15%,-18%,?,ELG1 FLuc counter=70%;FLuc enzyme=5%
COc1ccccc1NC(=O)CN1CCN(CC(=O)Nc2ccc3c(c2)OCO3)CC1,-24%,2%,-7%,-3%,-1%,·,·,·,·,·,
COc1ccc(N2CCN(C(=O)CN3CCN(c4nc(-c5ccc(F)cc5)cs4)CC3)CC2)cc1,2.1µM*,-19%,?,?,?,14µM*,4µM*,-16%,4.4µM*,?,
O=C(Nc1ccncc1)C1CC1c1ccccc1 (configuration not stated),0.15µM*,?,0%,-1%[9.22 µM],1%,?,14µM*,-1%,16µM*,-2%,ELG1 FLuc counter=0%;FLuc enzyme=-5%
[O-][n+]1ccccc1/C=C/c1ccccc1,·,·,·,-8%,3%,·,·,·,·,·,
CCOc1ccc(C(C(=O)NCC2CCCO2)N(Cc2cccs2)C(=O)c2snc(C(N)=O)c2N)cc1 (configuration not stated),4.6µM*,6%,26%,0%,9%,7.9µM*,7.9µM*,-12%,?,?,
CC1CCCCN1C(=O)Nc1cccc(C(F)(F)F)c1 (configuration not stated),3%,22%,22%,1%,-7%,·,·,·,·,·,
COc1cccc(CN(C)C(=O)C(CCSC)NS(=O)(=O)c2ccc3c(c2)OCCO3)c1OC (configuration not stated),4.6µM*,·,·,-448%,?,11µM*,8.9µM*,9%,?,?,
Cc1cccc(OCC(=O)NCc2ccccc2)c1,2%,30%,44%,4%,-2%,·,·,·,·,·,
CC(C)NC(=S)NCc1cccs1,-5%,-5%,?,?,-14%,·,·,·,·,·,
CCCc1nnc(NC(=O)C2CCN(C(=O)C3CC(=O)N(c4ccc(C)cc4)C3)CC2)s1 (configuration not stated),-6%,-10%,1%,29%,14%,·,·,·,·,·,
O=Cc1cn(CCOc2ccccc2F)c2ccccc12,3%,-26%,?,-7%,-1%,·,·,·,·,·,
N=C1C(c2ccccc2)=C(O)CN1c1cccc(S(=O)(=O)N2CCOCC2)c1,?,-4%,10%,-6%,4%,·,·,·,·,·,
Cc1cc2cc3c(cc2nc1SCC(=O)N1CCOCC1)OCO3,1%,-1%,1%,0%,18%,·,·,·,·,-1%,ELG1 FLuc counter=32%;FLuc enzyme=-10%
N=C1/C(=C\c2ccc(OCc3ccccc3)cc2)C(=O)N=C2SC(N3CCCC3)=NN12,17%,4%,-9%,·,·,·,·,·,·,·,
CCn1c(SCC(=O)N2CC(C)OC(C)C2)nc2c([nH]c3ccccc32)c1=O (configuration not stated),3.3µM*,-19%,?,0%,11%,10µM*,-5%,?,20%,6%,
CCC(C)Sc1ccc([C@H]2N[C@@](Cc3ccccc3)(C(=O)OC)[C@H]3C(=O)N(C)C(=O)[C@@H]23)cc1 (some centres not stated),-28%,·,·,2%,5%,·,·,·,·,·,
CC1CCCC(C)N1C(=O)COC(=O)c1ccc([N+](=O)[O-])o1 (configuration not stated),13%,·,·,21%,11%,·,·,·,·,·,
Cc1c(C(=O)NCc2ccco2)oc2ccc(S(=O)(=O)N3CCC4(CC3)OCCO4)cc12,3.3µM*,2%,2%,-4%,0%,4.5µM*,-12%,?,-11%,?,ELG1 FLuc counter=63%;FLuc enzyme=0%
